Compound activity: PubChem, several laboratories
The list is not random: actives were taken first. Their share in the collection is about 0.78%.
PolyA inh: yeast polyadenylation inhibition. actives 0.02% (n = 300,000). S. cerevisiae SKY197-pL101 polyadenylation reporter, beta-gal luminescence; efflux-impaired pdr1/pdr3 knockout yeast; score 100 = 6 SD above DMSO. activity score, % at 12 µM;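 active means lowest replicate activity score at least 50, where 100 means six control SD above control mean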;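 further: yeast exposed to compound for 9 h at 30 °C; higher score means more reporter readthrough which indicates perturbed polyadenylation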
PKA-R1A activ: PKA-R1A complex activation | activation, % at 11.4 µM | PKA-R1A dissociation, Cy5-IP20 fluorescence polarization; scaled: DMSO 0%, 113 µM cGMP 100% | actives 0.083% (n = 340,000);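 active means percent activation above the mean of all tested compounds plus 3 SD, cut at about 19% in these data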;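 further: higher means more PKAc released from R1A so a rise in polarization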
PKA-R2B activ: activators of human PKA-R2B complex; actives 0.079% (n = 340,000); activation, % at 11.4 µM; PKA-R2B holoenzyme dissociation, Cy5-IP20 fluorescence polarization; R2B truncated from residue 108, S112A mutant; 0% DMSO only, 100% 113 µM cGMP; P22694+P31323;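 active means activation above a cutoff set at the mean over all compounds plus 3 SD, cut at about 18% in these data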;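 further: higher means more holoenzyme dissociation and a rise in polarization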
JMJD2C inh: blocks human GASC-1 demethylase activity | Q9H3R0 | inhibition, % at 2.35 µM | GST-JMJD2C(1-420) H3K9me3 demethylation, DELFIA europium | actives 0.069% (n = 330,000);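 active means more than half of a compound's replicate wells show inhibition beyond 50%, single wells judged on their own value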;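 further: signal counts dimethyl H3K9 product captured on neutravidin plate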
Target sequence (Q9H3R0 1-420 limits assumed): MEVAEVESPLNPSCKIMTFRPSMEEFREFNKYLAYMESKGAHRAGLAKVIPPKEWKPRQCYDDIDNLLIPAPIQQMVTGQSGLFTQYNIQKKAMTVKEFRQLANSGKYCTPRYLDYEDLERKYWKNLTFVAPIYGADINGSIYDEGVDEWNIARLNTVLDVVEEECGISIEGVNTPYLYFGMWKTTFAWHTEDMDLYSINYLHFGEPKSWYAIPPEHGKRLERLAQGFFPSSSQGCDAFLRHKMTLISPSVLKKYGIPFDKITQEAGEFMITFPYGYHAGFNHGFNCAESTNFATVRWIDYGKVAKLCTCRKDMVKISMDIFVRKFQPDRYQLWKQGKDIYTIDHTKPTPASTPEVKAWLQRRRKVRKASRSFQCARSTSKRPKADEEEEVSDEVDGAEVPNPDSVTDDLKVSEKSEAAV
Yeast superoxide: caloric restriction mimetics inhibiting age-related superoxide in yeast | superoxide response (% of plate mean), % at 10 µM | actives 0.18% (n = 330,000) | AID 2690 | S. cerevisiae aged cells, superoxide DHE fluorescence; hits give low values;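 active means superoxide response under a set limit, about three screen SD below normal, cut at about 65% in these data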;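 further: yeast aged for seven days with compound at 30 °C before DHE staining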
V-ATPase pHluor: regulators of yeast V-ATPase proton transport; S. cerevisiae, pHLuorin cytosolic pH fluorescence; response, % at 10 µM; actives 0.37% (n = 350,000); AID 504577; in the data active means response mostly above about 7.3%, no sharp cut-off; inactive means mostly below about 5.4%; further: actives read high
Each line names hits and unclear results; the compound was inactive in the other large screens.

CCN(CC(=O)Nc1cccc(OC)c1)C(=O)c1ccco1	none
COc1ccc2[nH]c(C(=O)N(Cc3ccccn3)Cc3ccccn3)cc2c1	V-ATPase pHluor 36.9
Cc1cc(Cl)ccc1NC(=O)c1ccc2c(c1)OCO2	V-ATPase pHluor 14.7
Cc1ccc(/C(N)=N/OC(=O)Cc2cccs2)cc1	none
COc1ccc(CN2CCNC(=O)C2CC(=O)N2CCCCO2)cc1OC (stereo not given)	none
Cc1ccc(Cn2c(SCC(=O)N3CC(=O)Nc4ccccc43)nc3ccccc3c2=O)cc1	none
CC(C)(C)c1cc(O)c(C(C)(C)C)cc1O	Yeast superoxide 52.0 (no result: PKA-R1A activ, PKA-R2B activ, V-ATPase pHluor)
O=c1cc(-c2ccccc2)nc2nc(CCc3ccccc3)[nH]n12	V-ATPase pHluor 15.6
Cc1cccc(C)c1NS(=O)(=O)c1cc2c3c(c1)CC(=O)N3CCC2	JMJD2C inh 54.3
CC(=O)N(C)C1=C(N2CCOCC2)C(=O)c2ccccc2C1=O	JMJD2C inh 98.7
COc1ccc(S(=O)(=O)N(CC(=O)N2CCN(C)CC2)c2ccc(C)cc2)cc1Br	none (no result: Yeast superoxide)
COC(=O)c1c(-c2ccc(C(C)(C)C)cc2)csc1NC(=O)C1C2CCC(O2)C1C(=O)O (stereo not given)	none
CCc1noc(C)c1C(=O)OCC(=O)c1ccc(NC(C)=O)cc1F	V-ATPase pHluor 16.6 (no result: PolyA inh)
CN(C(=O)COC(=O)c1cnc(Cl)c(Cl)c1)C1CCS(=O)(=O)C1 (stereo not given)	none
O=c1[nH]cnc2c1c(-c1ccccc1)cn2-c1ccccc1	JMJD2C inh 62.2
COC(=O)/C(=N/Nc1ccc(C)cc1)N1CCCc2ccccc21	Yeast superoxide 62.7
COc1ccc(C)cc1NC(=S)N1CC(C)OC(C)C1 (stereo not given)	V-ATPase pHluor 14.8
CC(=NCCc1ccccc1)C1=C(O)COC1=O	none
Cc1ccc(Nc2nc(-c3sc(N)nc3C)cs2)cc1	V-ATPase pHluor 14.3
CNC(CC(=O)c1ccc([N+](=O)[O-])cc1)C(Cl)(Cl)Cl (stereo not given)	V-ATPase pHluor 68.6 (no result: PolyA inh)
COc1ccc(S(=O)(=O)N2CCN(CC(=O)NC3CC3)CC2)cc1	none
Cn1nc(C(=O)NNC(=O)c2ccccc2F)c2ccccc2c1=O	none (no result: PolyA inh)
Cc1cc(NC(=O)COC(=O)C2CC(=O)N(c3ccc(Cl)cc3)C2)no1 (stereo not given)	V-ATPase pHluor 15.7
CNC(=O)c1ccc(Nc2nnc(-c3ccc(O)cc3)c3ccccc23)cc1	none
O=C(COC(=O)Cc1ccc(S(=O)(=O)N2CCOCC2)s1)Nc1ccc2c(c1)OCO2	PolyA inh 105.7
COc1ccc2[nH]c3c(c2c1)CCN1C(=O)N([C@@H](C)C(=O)NC2CCN(Cc4ccccc4)CC2)C(=O)[C@]31C	none
CC(CCc1ccccc1)NC(=O)COC(=O)C1CCC(C(C)(C)C)CC1 (stereo not given)	none
Cn1c(SCC(=O)N2CCCC2=O)nnc1-c1ccccc1F	JMJD2C inh 55.1
CCCCCCCN1C2=NCCN2c2ccccc21	V-ATPase pHluor 21.6
CC(C)N1CCN(Cc2cccn2-c2ccccn2)CC1CCO (stereo not given)	none
O=C1C=CC(=O)N1c1ccc(-c2nc3ccccc3o2)cc1	V-ATPase pHluor 20.3 (no result: PolyA inh, JMJD2C inh, Yeast superoxide)
CC(=O)c1ccc(-c2cccc([C@H]3[C@@H]4C=CC[C@@H](C)[C@@H]4C(=O)N3Cc3ccccc3)c2)cc1	none (no result: PolyA inh, JMJD2C inh)
CC(C)=CCN1CCN(Cc2cn[nH]c2C2CCCCC2)CC1CCO (stereo not given)	JMJD2C inh 53.3 (no result: PKA-R1A activ, PKA-R2B activ, V-ATPase pHluor)
CCC(C)(C)c1ccc(OCCCC[n+]2cccc(C)c2C)c(C(C)(C)CC)c1	Yeast superoxide 65.5
Cc1ccc(C(=O)Nc2cc3ccccc3oc2=O)cc1	none
O=C(NCC(=O)N1CCN(c2cccc(Cl)c2)CC1)c1ccc(Br)o1	none
CC(=O)Nc1ccc2nc3ccccc3nc2c1	Yeast superoxide 52.0
CC(C)CC1NC(=O)N(Cc2nc3ccccc3s2)C1=O (stereo not given)	none
O=C(O)c1ccccc1NS(=O)(=O)c1cccc(C(F)(F)F)c1	V-ATPase pHluor 17.9
Cc1cc(C(C)(C)C)c(O)c(C(C)(C)C)c1	none
